# Reference: PubChem BioAssay (Tox21)
# Where “and” joins values, the source holds several entries; their conditions need not be identical. Equal entries are not always repeated. Inconclusive results are not listed. Entries that show only a call come without a potency. A structure can be active in one record and inactive in another. Calls of active or inactive are those of the source. Unless noted, calls come from the whole dose curve; as a rule, active = well fitted curve in the direction sought with a large enough effect in the repeat runs; inconclusive = weak or mixed curves; inactive = no such curve, though single readings can be large; an effect the other way counts as inactive or inconclusive.
# What was measured:
# [1] = qHTS assay to identify small molecule agonists of the hypoxia (HIF-1) signaling pathway - cell viability counter screen (AID 1224844; calls by dose curve; note: nearly all actives have a fitted effect of over 50% in size)
# Outline: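 In this counter screen, HRE-bla ME-180 cell viability after 17 hrs of compound exposure at 37C was read by CellTiter-Glo luminescence, multiplexed with the beta-lactamase reporter measurement.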
# [2] = qHTS assay to identify small molecule agonists of H2AX (AID 1224845; active = well fitted activation curve with a large enough effect in the signal ratio in the repeat runs, not every such curve was filed as active; the % refers to the signal ratio)
# Outline: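 Wild-type CHO-K1 cells plated overnight, then exposed 3 hr at 37C to compounds at 15 concentrations (0.76% DMSO). Lysed, then HTRF anti-pH2AX(S139)-cryptate/anti-H2AX-d2 detection after 24 hr at room temperature; emissions 665 and 620 nm.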
# [3] = qHTS assay to identify small molecule agonists of the hypoxia (HIF-1) signaling pathway (AID 1224846; active = well fitted activation curve with a large enough effect in the signal ratio in the repeat runs, not every such curve was filed as active; the % refers to the signal ratio)
# Outline: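 ME-180 HRE-bla reporter cells; compounds in DMSO, 17 h at 37C; read-out beta-lactamase via CCF4-AM FRET.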
# [4] = qHTS RealTime-Glo MT Cell Viability Assay in HepG2 cells - 24 hour (AID 1224867); note: nearly all actives have a fitted effect of over 50% in size
# Outline: (§1)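 Luminescence read-out: viable HepG2 cells reduce a prosubstrate to a NanoLuc substrate, giving a signal proportional to live cell number. Reads taken at 0, 8, 16, 24, 32 and 40 h of compound exposure at 37 C.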
# [5] = qHTS RealTime-Glo MT Cell Viability Assay in HEK293 cells - 32 hour (AID 1224868); note: nearly all actives have a fitted effect of over 50% in size; note: potency is the fitted concentration of half-maximal effect
# Outline: (§2)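 Nonlytic real-time viability readout: viable cells convert prosubstrate to NanoLuc substrate, giving luminescence proportional to live cell number. HEK293, 600 cells/well, compound added after 5 h, continuous culture at 37 C.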
# [6] = A CellTox Green Cytotoxicity Assay to monitor cytotoxicity in HEK293 cells - 0 hour (AID 1224869); note: nearly all actives have a fitted effect of over 50% in size
# Outline: (§3)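 Real-time, in one plate: 600 HEK293 cells/well with dead-cell DNA dye, pinned compound after 5 h, 37 C incubation over 40 h; viable cells give no appreciable fluorescence.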
# [7] = A CellTox Green Cytotoxicity Assay to monitor cytotoxicity in HEK293 cells - 40 hour (AID 1224871); note: nearly all actives have a fitted effect of over 45% in size; note: potency is the fitted concentration of half-maximal effect
# Outline: as §3
# [8] = qHTS RealTime-Glo MT Cell Viability Assay in HEK293 cells - 16 hour (AID 1224872)
# Outline: as §2
# [9] = qHTS RealTime-Glo MT Cell Viability Assay in HepG2 cells - 8 hour (AID 1224873); note: nearly all actives have a fitted effect of over 55% in size
# Outline: (§4)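 HepG2 cells mixed with RealTime-Glo MT reagents (NanoLuc plus cell-permeant prosubstrate) were seeded at 600 cells/well, incubated 5 h at 37 C/5% CO2, then pinned with compounds in DMSO; nonlytic luminescence tracked viability during 40 h treatment.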
# [10] = qHTS RealTime-Glo MT Cell Viability Assay in HEK293 cells - 40 hour (AID 1224874); settings: RealTime-Glo luminescence; max response: stronger effect = lower value; note: nearly all actives have a fitted effect of over 50% in size; note: potency is the fitted concentration of half-maximal effect
# Outline: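 Kinetic, non-lysing viability readout. Seed HEK293 (600/well) with reagent, incubate 5 h at 37 C/5% CO2, pin 23 nL compound in DMSO, incubate at 37 C, read luminescence at 0, 8, 16, 24, 32, 40 h.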
# [11] = A CellTox Green Cytotoxicity Assay to monitor cytotoxicity in HEK293 cells - 24 hour (AID 1224875); note: nearly all actives have a fitted effect of over 45% in size
# Outline: as §3
# [12] = A CellTox Green Cytotoxicity Assay to monitor cytotoxicity in HepG2 cells - 16 hour (AID 1224876); note: nearly all actives have a fitted effect of over 45% in size
# Outline: (§5)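 Cytotoxicity was tracked as dead-cell DNA fluorescence in HepG2 cells treated with test compounds at 37 C; each time-point value comes from one kinetic series spanning 0, 8, 16, 24, 32 and 40 h.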
# [13] = qHTS RealTime-Glo MT Cell Viability Assay in HepG2 cells - 32 hour (AID 1224877); note: nearly all actives have a fitted effect of over 55% in size
# Outline: as §1
# [14] = A CellTox Green Cytotoxicity Assay to monitor cytotoxicity in HepG2 cells - 24 hour (AID 1224878); note: nearly all actives have a fitted effect of over 45% in size
# Outline: as §5
# [15] = A CellTox Green Cytotoxicity Assay to monitor cytotoxicity in HepG2 cells - 40 hour (AID 1224879); note: nearly all actives have a fitted effect of over 40% in size; note: potency is the fitted concentration of half-maximal effect
# Outline: as §5
# [16] = biological target: Thyrotropin receptor (Homo sapiens) (UniProt P16473); test: qHTS assay to identify small molecule agonists of the thyroid stimulating hormone receptor (TSHR) signaling pathway (AID 1224843; calls by dose curve; note: nearly all actives have a fitted effect of over 45% in size)
# Thyrotropin receptor (Homo sapiens), sequence (P16473 whole entry, looked up): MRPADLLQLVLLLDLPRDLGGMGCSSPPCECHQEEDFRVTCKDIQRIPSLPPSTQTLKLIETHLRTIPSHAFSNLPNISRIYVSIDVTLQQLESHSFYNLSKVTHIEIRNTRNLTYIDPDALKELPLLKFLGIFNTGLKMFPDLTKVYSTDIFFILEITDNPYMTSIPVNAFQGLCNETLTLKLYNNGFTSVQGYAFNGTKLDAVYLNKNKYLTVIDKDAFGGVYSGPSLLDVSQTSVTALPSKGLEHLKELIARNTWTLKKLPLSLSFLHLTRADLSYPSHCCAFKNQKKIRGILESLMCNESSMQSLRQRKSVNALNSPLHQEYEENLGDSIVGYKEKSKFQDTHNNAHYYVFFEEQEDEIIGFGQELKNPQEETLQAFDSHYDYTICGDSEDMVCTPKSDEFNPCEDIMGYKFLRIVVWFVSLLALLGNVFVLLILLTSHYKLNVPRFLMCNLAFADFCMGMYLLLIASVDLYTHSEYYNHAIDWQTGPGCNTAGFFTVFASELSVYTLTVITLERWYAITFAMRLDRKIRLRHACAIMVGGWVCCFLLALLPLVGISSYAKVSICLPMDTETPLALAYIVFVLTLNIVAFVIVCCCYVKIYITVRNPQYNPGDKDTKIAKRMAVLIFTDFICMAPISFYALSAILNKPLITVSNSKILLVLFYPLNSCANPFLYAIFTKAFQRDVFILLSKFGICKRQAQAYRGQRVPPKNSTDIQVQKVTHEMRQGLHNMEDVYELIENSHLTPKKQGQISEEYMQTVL
# Outline: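 Using 15 concentrations per compound in triplicate, cAMP production was monitored in TSHR-HEK293 cells after 30 min compound incubation at RT; HTRF reagents followed, with fluorescence intensity recorded after 1 h.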
# [17] = qHTS RealTime-Glo MT Cell Viability Assay in HepG2 cells - 40 hour (AID 1224870); note: nearly all actives have a fitted effect of over 50% in size
# Outline: as §4
# [18] = qHTS assay to identify small molecule agonists of H2AX - cell viability counter screen (AID 1224847; calls by dose curve; note: top concentration of the series differs between compounds; nearly all actives have a fitted effect of over 30% in size)
# Outline: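 Compounds tested at 15 concentrations were incubated 3 hr at 37C with wild-type CHO-K1 cells; cellular ATP-based luminescence (CellTiter-Glo) indicated viability.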
# [19] = qHTS assay to identify small molecule antagonists of the estrogen related receptor (ERR) signaling pathway from Tox21 library (AID 1224848); note: nearly all actives have a fitted effect of over 50% in size
# Outline: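 Tox21 10K compounds in DMSO tested for ERR pathway antagonism in NTP's ERR cell line; 18 h, 37 C exposure; ONE-Glo luminescence.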
# [20] = qHTS assay to identify small molecule agonists of the estrogen related receptor (ERR) signaling pathway from Tox21 library (AID 1224849; calls by dose curve; note: nearly all actives have a fitted effect of over 15% in size); settings: ERR reporter cell line, ONE-Glo luciferase, 18 h
# Outline: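 Luciferase activity in ERR pathway reporter cells served as the agonist readout; exposure lasted 18 h at 37 C, with ONE-Glo detection after 30 min at room temperature.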
smiles,measurement,setting,value
O=C(O)c1cccc([N+](=O)[O-])c1,Potency,[1],inactive
same,outcome,[2],inactive
same,outcome,[3],inactive
same,Potency,[4],inactive
same,Potency,[5],inactive
same,outcome,[6],inactive
same,Potency,[7],inactive
same,Potency,[8],inactive
same,outcome,[9],inactive
same,max response,[10],-2.27% (inactive) and 9.34% (inactive) and 3.61% (inactive)
same,Potency,[11],inactive
same,Potency,[12],inactive
same,Potency,[13],inactive
same,Potency,[14],inactive
same,Potency,[15],inactive
Nc1ccc(S(=O)(=O)c2ccc(N)cc2)cc1,outcome,[16],inactive
same,Potency,[1],inactive
same,outcome,[2],inactive
same,Potency,[4],inactive
same,Potency,[5],inactive
same,outcome,[6],inactive
same,Potency,[17],inactive
same,Potency,[7],inactive
same,Potency,[8],inactive
same,outcome,[9],inactive
same,max response,[10],3.77% (inactive) and -13.4% (inactive) and 9.1% (inactive)
same,Potency,[11],inactive
same,Potency,[12],inactive
same,Potency,[13],inactive
same,Potency,[14],inactive
same,Potency,[15],inactive
N=C(N)c1ccc(OCCCCCOc2ccc(C(=N)N)cc2)cc1,outcome,[16],inactive
same,Potency,[1],inactive
same,outcome,[2],inactive
same,outcome,[3],inactive
same,Potency,[4],inactive
same,Potency,[5],12.2 µM (active) and 16.6 µM (active)
same,outcome,[6],inactive
same,Potency,[7],48.8 µM (active) and 46.8 µM (active) and inactive
same,outcome,[9],inactive
same,Potency,[10],9.73 µM (active) and 16.6 µM (active) and 21.3 µM (active)
same,Potency,[11],inactive
same,Potency,[12],inactive
same,Potency,[13],inactive
same,Potency,[14],inactive
same,Potency,[15],48.8 µM (active) and inactive
CC(O)CN(CCN(CC(C)O)CC(C)O)CC(C)O (centres undefined),outcome,[16],inactive
same,Potency,[1],inactive
same,outcome,[2],inactive
same,Potency,[4],inactive
same,Potency,[5],inactive
same,outcome,[6],inactive
same,Potency,[7],inactive
same,Potency,[8],inactive
same,outcome,[9],inactive
same,max response,[10],2.34% (inactive) and 10.6% (inactive) and -2.16% (inactive)
same,Potency,[11],inactive
same,Potency,[12],inactive
same,Potency,[13],inactive
same,Potency,[14],inactive
same,Potency,[15],inactive
Nc1ccc(O)c(C(=O)O)c1,outcome,[16],inactive
same,Potency,[1],inactive
same,outcome,[3],inactive
same,outcome,[18],inactive
same,Potency,[19],inactive
same,"activity change, positive = activation",[20]; at 42.5 µM (top of the series),-9.77% (inactive)
same,"activity change, positive = activation",[20]; at 92.4 µM (top of the series),-1.78% (inactive) and -6.73% (inactive)
same,Potency,[4],inactive
same,Potency,[5],inactive
same,outcome,[6],inactive
same,Potency,[17],inactive
same,Potency,[7],inactive
same,Potency,[8],inactive
same,outcome,[9],inactive
same,max response,[10],1.04% (inactive) and -2.7% (inactive) and 0.776% (inactive)
same,Potency,[11],inactive
same,Potency,[12],inactive
same,Potency,[13],inactive
same,Potency,[14],inactive
same,Potency,[15],inactive
O=C(C1CCCCC1)N1CC(=O)N2CCc3ccccc3C2C1 (centres undefined),Potency,[1],inactive
same,outcome,[2],inactive
same,Potency,[19],inactive
same,"activity change, positive = activation",[20]; at 42.5 µM (top of the series),-13.9% (inactive)
same,"activity change, positive = activation",[20]; at 92.4 µM (top of the series),-22.9% (inactive) and -18.8% (inactive)
same,Potency,[4],inactive
same,Potency,[5],inactive
same,outcome,[6],inactive
same,Potency,[17],inactive
same,Potency,[7],inactive
same,Potency,[8],inactive
same,outcome,[9],inactive
same,max response,[10],-18.7% (inactive)
same,Potency,[11],inactive
same,Potency,[12],inactive
same,Potency,[13],inactive
same,Potency,[14],inactive
same,Potency,[15],inactive
